In the supplement of paper PMC8253809:
Values joined by “and” are separate entries in the source; they are usually repeats but may differ in a detail not shown here. Identical values can stand only once.

Experiments:
Assay in all cases: growth inhibition (% activity, log2 RLU normalised to DMSO / staurosporine); higher = more growth inhibition
Settings in all cases: 33 µM
[1] = tested on: DIPGX29 (H3.3 K27M diffuse intrinsic pontine glioma line)
Outline: (§1)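 For each approved drug, the growth-inhibition value is the replicate median of per-plate normalised CellTiter-Glo data. Luminescence was log2-transformed and expressed as % activity between solvent and positive control wells. Drugs were applied in triplicate at a single final concentration of about 33 μM for 7 days at 37 °C, 5% CO2 to pHGG cell lines and H9-derived neural stem cells.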

[2] = tested on: DIPGX37 (H3.3 K27M diffuse intrinsic pontine glioma line)
Outline: as §1

[3] = tested on: DIPGX7 (H3.3 K27M diffuse intrinsic pontine glioma line)
Outline: as §1

[4] = tested on: DIPGX9 (diffuse intrinsic pontine glioma line)
Outline: as §1

[5] = tested on: HGGX39 (paediatric high-grade glioma line)
Outline: as §1

[6] = tested on: HGGX6 (H3.3 G34R paediatric high-grade glioma line)
Outline: as §1

[7] = tested on: HNSC
Outline: as §1

[8] = tested on: SUDIPGIV (diffuse intrinsic pontine glioma line)
Outline: as §1

[9] = tested on: SUDIPGVI (diffuse intrinsic pontine glioma line)
Outline: as §1

[10] = tested on: SUDIPGXIII (diffuse intrinsic pontine glioma line)
Outline: as §1

| SMILES | growth inhibition [1] | growth inhibition [2] | growth inhibition [3] | growth inhibition [4] | growth inhibition [5] | growth inhibition [6] | growth inhibition [7] | growth inhibition [8] | growth inhibition [9] | growth inhibition [10] |
| --- | --- | --- | --- | --- | --- | --- | --- | --- | --- | --- |
| NS(=O)(=O)c1cc2c(cc1Cl)NCNS2(=O)=O | -1.36% | -0.293% | -0.977% | 0.545% | 0.937% | -0.432% | -1.69% | -0.42% | 0.531% | 1.25% |
| COc1ccccc1OCCNCC(O)COc1cccc2[nH]c3ccccc3c12 (stereo not given) | 6.61% | 2.55% | 3.4% | 3.73% | 5.74% | 4.11% | 7.57% | 1.9% | 5.96% | 2.05% |
| CC1=C(C(=O)OC(C)C)C(c2cccc([N+](=O)[O-])c2)C(C(=O)OC2CN(C(c3ccccc3)c3ccccc3)C2)=C(N)N1 (stereo not given) | 9.28% | 5.94% | 22.2% | 3.53% | 13.3% | 15.6% | 58% | 14.3% | 27.2% | 11.7% |
| O=C(O)Cc1cc(I)c(Oc2ccc(O)c(I)c2)c(I)c1 | 1.55% | 4.31% | 0.436% | 0.952% | 2.17% | 1.33% | -1.43% | 3.33% | 2.21% | -14.4% |
| O=C(O)COCCN1CCN(C(c2ccccc2)c2ccc(Cl)cc2)CC1 (stereo not given) | 1.96% | 2.21% | 3.97% | 2.72% | 4.64% | 3.15% | 3.36% | -0.252% | 2.48% | 0.283% |
| CC[C@H](C)C(=O)O[C@H]1C[C@H](O)C=C2C=C[C@H](C)[C@H](CC[C@@H](O)C[C@@H](O)CC(=O)O)[C@H]21 | 1.52% | -5.39% | 5.32% | 1.14% | 8.71% | 5.23% | 17.3% | 1.99% | -4.73% | 2.62% |
| COc1ccc(CN2CCN(C(c3ccc(F)cc3)c3ccc(F)cc3)CC2)c(OC)c1OC | 3.37% | 4.29% | 2.14% | 3.16% | 7.88% | 4.43% | 7.5% | 2.85% | 3.72% | -11.1% |
| CN(C)CC/C=C1/c2ccccc2Sc2ccc(Cl)cc21 | -0.186% | 0.387% | 0.793% | 0.131% | 0.989% | 2.17% | -1.13% | -1.17% | -0.358% | -1.03% |
| Clc1ccc(C(Cn2ccnc2)OCc2ccsc2Cl)c(Cl)c1 (stereo not given) | 4.62% | -2.6% | 2.82% | 4.52% | 8.15% | 7.53% | 4.99% | 13.7% | 2.98% | 5.65% |
| CC(C)CN(C[C@@H](O)[C@H](Cc1ccccc1)NC(=O)O[C@H]1CCOC1)S(=O)(=O)c1ccc(N)cc1 | -0.715% | -0.112% | -0.0284% | -0.297% | -0.345% | -0.047% | -1.76% | -2.74% | -1.11% | 0.567% |
| CC(C)/N=c1\cc2n(-c3ccc(Cl)cc3)c3ccccc3nc-2cc1Nc1ccc(Cl)cc1 | 12.5% | 10.3% | 11.1% | 5.47% | 10% | 7.37% | 66.1% | 21.9% | 5.83% | 5.35% |
| NC(=O)N/N=C/c1ccc([N+](=O)[O-])o1 | 0.652% | 0.147% | 0.615% | 0.733% | 1.49% | 0.622% | 2.46% | -1.17% | 1.04% | -0.395% |
| CC(=O)O[C@H]1CC[C@@]2(C)C(=CC[C@@H]3[C@@H]2CC[C@]2(C)C(c4cccnc4)=CC[C@@H]32)C1 | 0.369% | -0.0357% | -0.259% | 0.906% | 2.75% | -0.409% | -1.27% | -0.864% | -0.189% | -0.391% |
| O.O.O.O.O=C([O-])CC(O)(CC(=O)[O-])C(=O)[O-].[Li+].[Li+].[Li+] | 1.75% | 1.97% | 1.43% | 0.467% | -0.0466% | -1.34% | 26.2% | 0.611% | 1.36% | -0.99% |
| O=C(O)c1ccccc1 | -1.57% | 1.08% | -0.546% | -0.0449% | 0.585% | -1.44% | 1.02% | 1.15% | -2.88% | 1.73% |
| CC1(C)O[C@@H]2[C@@H](CO[C@@]3(COS(N)(=O)=O)OC(C)(C)O[C@@H]23)O1 | -3.02% | -1.66% | -1.31% | -2.57% | -2.13% | -3.4% | -3.88% | -3.39% | -3.08% | -0.599% |
| CC(=O)O[C@]1(C(C)=O)CC[C@H]2[C@@H]3C[C@H](C)C4=CC(=O)C=C[C@]4(C)[C@@]3(F)[C@@H](O)C[C@@]21C | 1.69% | 3.28% | 0.393% | 5.69% | 4.16% | -1.08% | 0.0126% | -1.42% | 3.88% | 1.16% |
| CCc1nc(N)nc(N)c1-c1ccc(Cl)cc1 | 16.1% | 2.67% | 1.94% | 4.42% | 7.42% | 2.78% | 6.9% | 12.6% | 7.22% | 4.01% |
| CCC(=O)O[C@]1(C(=O)CCl)[C@@H](C)C[C@H]2[C@@H]3CCC4=CC(=O)C=C[C@]4(C)[C@@]3(F)[C@@H](O)C[C@@]21C | 2.76% | 3.09% | 1.96% | 5.92% | 8.62% | 1.59% | 10.2% | 6.72% | 2.14% | 2.24% |
| CS(=O)(=O)c1ccc(C(=O)Nc2ccc(Cl)c(-c3ccccn3)c2)c(Cl)c1 | 2.56% | 2.2% | 3.42% | 7.16% | 5.46% | 2.09% | 4.02% | 0.0205% | 4.38% | -0.808% |
| NC1CCN(c2c(F)cc3c(=O)c(C(=O)O)cn(C4CC4)c3c2Cl)C1 (stereo not given) | 0.157% | -1.86% | 1.13% | 1.33% | 2.79% | -0.611% | 1.85% | -0.22% | 1.99% | -0.254% |

| SMILES | growth inhibition [1] | growth inhibition [2] | growth inhibition [3] | growth inhibition [4] | growth inhibition [5] | growth inhibition [6] | growth inhibition [7] | growth inhibition [8] | growth inhibition [9] | growth inhibition [10] |
| --- | --- | --- | --- | --- | --- | --- | --- | --- | --- | --- |
| CN(C)CCc1c[nH]c2ccc(CS(=O)(=O)N3CCCC3)cc12 | 1.96% | 3.12% | 1.45% | 1.71% | 2.56% | 3.04% | 1.98% | 0.896% | 3.66% | -0.309% |
| CNC(=O)CN(CCN(CCN(CC(=O)[O-])CC(=O)NC)CC(=O)[O-])CC(=O)[O-].[Gd+3] | -2.04% | -0.306% | -1.48% | -2.31% | -1.74% | 1.15% | -6.04% | -1.08% | -1.67% | 0.753% |
| CC(=O)Nc1ccccc1 | -2.81% | -0.334% | -1.79% | -2.39% | -2.41% | -0.159% | -3.95% | -0.657% | -5.47% | 0.153% |
| Cc1nc2n(c(=O)c1CCN1CCC(c3noc4cc(F)ccc34)CC1)CCCC2 | 2.78% | 1.21% | 3.37% | 1.08% | 3.29% | 1.84% | 0.606% | 0.111% | -0.157% | 1.25% |
| CN(C(=O)CN(CCO)CC(=O)N(C)C(C)(C)Cc1ccccc1)C(C)(C)Cc1ccccc1 | 11.3% | 3.37% | 29% | 4.47% | 9.74% | 2.56% | 53.1% | 3.05% | 6.12% | 10.4% |
| O=C([O-])c1ccccc1O.[Na+] | 1.02% | 2.5% | 2.56% | 1.21% | 1.15% | -1.22% | 28.2% | 1.6% | -4.02% | 0.791% |
| Cc1ccccc1N1C(=O)c2cc(S(N)(=O)=O)c(Cl)cc2NC1C (stereo not given) | -2.6% | 0.236% | -3.01% | -0.0701% | -1.7% | -0.825% | -3.02% | -1.65% | -1.57% | -0.324% |
| CC(C)Cc1ccc(C(C)C(=O)O)cc1 (stereo not given) | 0.835% and -0.392% | 2.64% and 0.0742% | 2.15% and 0.0236% | 1.07% and 0.0197% | 2.25% and -0.715% | 1.92% and 1.49% | -0.67% and 0.218% | -1.49% and -4.48% | 2.09% and 0.812% | -0.0501% and 0.956% |
| CCCOc1ccc2[nH]c(NC(=O)OC)nc2c1 | 6.12% | 5.82% | 6.31% | 9.95% | 7.33% | 9.96% | 66.6% | 11.4% | -1.9% | 3.23% |
| Nc1nc(CC(=O)Nc2ccc(CCNC[C@H](O)c3ccccc3)cc2)cs1 | 0.527% | 0.899% | -0.176% | 0.63% | 1.04% | -0.0848% | -1.35% | -0.627% | 0.0605% | 0.226% |
| C#CC1(O)CC[C@H]2[C@@H]3CCC4=CC(=O)CC[C@@H]4[C@H]3CC[C@@]21CC (stereo not given in full) | -0.0424% | 0.475% | -1.66% | 0.691% | 0.0435% | 0.889% | -0.272% | -0.687% | 1.24% | 1.03% |
| CN(C)c1nc(N(C)C)nc(N(C)C)n1 | -3.35% | -1.75% | -1.42% | -3.04% | -3.6% | -3.16% | -5.97% | -3.04% | -2.53% | -0.234% |
| COc1ccc2c(c1)c(CC(=O)OCC(=O)O)c(C)n2C(=O)c1ccc(Cl)cc1 | 4.7% | 5.04% | 3.74% | 5.54% | 6.62% | 4.04% | 6.99% | -0.727% | 5.09% | 1.16% |
| CCC[C@H](N[C@@H](C)C(=O)N1[C@H](C(=O)O)C[C@@H]2CCCC[C@@H]21)C(=O)OCC | 1.9% | 3.94% | 2.49% | 2.02% | 2.66% | 2.59% | 0.292% | 0.563% | 1.95% | 0.674% |
| Cc1cc(C)nc(NS(=O)(=O)c2ccc(N)cc2)n1 | -2.92% | 0.0741% | -1.22% | -1.22% | -1.68% | -2.24% | 4.45% | -1.47% | -1.67% | 0.778% |
| O=C(CCCN1CCC(O)(c2ccc(Cl)cc2)CC1)c1ccc(F)cc1 | 0.532% | 0.49% | 2.11% | 2.82% | 5.5% | 1.74% | 2.33% | 2.23% | 0.854% | 1.18% |
| C=CCc1cc(OC)c(O)c(C(=O)NCCO)c1 | -2.1% | 0.086% | -1.32% | 0.81% | -1.9% | -0.129% | -0.87% | -1.83% | 0.104% | -0.0438% |
| Cc1cc(C(C)(C)C)c(O)c(C)c1CC1=NCCN1 | 0.231% | 3.01% | 1.52% | 2.19% | 1.3% | 0.112% | 0.146% | 1.18% | 1.88% | 0.459% |
| CN(Cc1cc(Br)cc(Br)c1N)C1CCCCC1 | 2.48% | 1.22% | 4.28% | 3.08% | 5.14% | 1.81% | 7.22% | 3.97% | 3.03% | -1.94% |
| CNCC[C@H](Oc1cccc2ccccc12)c1cccs1 | 3.5% | 4.35% | 4.07% | 2.42% | 5.92% | 4.8% | 16.9% | 2.42% | 4.44% | -1.12% |
